A selection: hits, their analogues and other compounds. The true share with any hit is near 17%.
HT1080-NT tox: qHTS for induction of synthetic lethality in tumor cells producing 2HG: qHTS for the HT-1080-NT fibrosarcoma cell line; HT-1080-NT fibrosarcoma viability, CellTiter-Glo ATP luminescence, 48 h; Potency, µM (titrated, usually from 46.1 µM), most hits filed as cytotoxic; 1.6% of 360,000 active; AID 686970, 2013;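 also: NT is the 2HG producing partner of a matched IDH1 knockdown line; nearly all actives have a fitted effect of over 55% in size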
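Toxicity toward the 2HG-producing NT line was scored as %Activity, normalised to DMSO and no-cell wells, from CellTiter-Glo luminescence after 48 hours' treatment.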
HT1080 IDH1KD tx: qHTS for induction of synthetic lethality in tumor cells producing 2HG: qHTS for the HT-1080-IDH1KD cell line | 2% of 360,000 active | HT-1080 IDH1 knockdown viability, ATP luminescence, 48 h | Potency, µM (titrated, usually from 46.1 µM), hits mostly cytotoxic
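After a 2 h attachment period, IDH1KD HT-1080 cells took pin-transferred compound for 48 h at 37 °C; ATP-based luminescence after 10 min room-temperature reagent incubation reported viability.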
HepG2 viability: qHTS for Inhibitors of TGF-b: Cytotox Counterscreen | HepG2 CAGA-GFP viability, ATP luminescence, 18 h | Potency, µM (doses to about 46.1 µM), usual class: cytotoxic | 0.76% of 410,000 active | AID 588856, 2011
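HepG2 CAGA-GFP cells (1000/well, DMEM with 1% FBS) received compound, then TGF-beta at 500 pg/mL final, and were incubated 18 hours at 37 degrees C. Viability was read by CellTiter-Glo luminescence. Media-only wells were set as complete cell-killing and DMSO as no toxicity.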
DT40 TDP1 no CPT: qHTS for Inhibitors of human tyrosyl-DNA phosphodiesterase 1 (TDP1): qHTS in cells in absence of CPT; Potency, µM (series often up to 46.2 µM), most hits filed as inhibitors; 15% of 420,000 active; DT40 Tdp1-/- hTDP1 cells, no CPT, ATP luminescence, 48 h; also: nearly all actives have a fitted effect of over 55% in size
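Seeded 400 DT40-hTDP1 cells/well (vehicle DMSO, no 20 nM CPT); pinned compounds; ≥48 hr at 37 °C; CellTiter-Glo luminescence as viability measure.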
DT40 TDP1 CPT: qHTS for Inhibitors of human tyrosyl-DNA phosphodiesterase 1 (TDP1): qHTS in cells in presence of CPT; chicken DT40 Tdp1-/-;hTDP1 cells + 20 nM CPT, ATP luminescence, 48 h; Potency, µM (highest dose often 46.2 µM), actives largely listed as inhibitors; 12% of 420,000 active; AID 686979, 2013; also: nearly all actives have a fitted effect of over 55% in size
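Chicken DT40 Tdp1-/- cells stably complemented with human TDP1 were seeded at 400 cells/well in medium containing 20 nM camptothecin, exposed to pin-transferred compounds, and grown at 37 °C for at least 48 hr. Viability was read as ATP luminescence.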
TGFb SMAD3 inh: qHTS for Inhibitors of TGF-b; HepG2 CAGA-GFP TGF-b/SMAD3 reporter, GFP fluorescence, 18 h; TGF-beta stimulated, 500 pg/mL final; Potency, µM (top dose mostly 46.1 µM), most hits filed as inhibitors; 1.2% of 410,000 active; also: nearly all actives have a fitted effect of over 65% in size
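Using HEPG2 CAGA-GFP reporter cells at 1000 cells/well, we pinned test compounds, stimulated with recombinant TGF-beta (500 pg/mL final) and measured total well GFP after 18 h.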
Hits are given with their value; n = inactive; u = inconclusive; x = no result shown; [ ] = dose if it differs, or a comment. Calls follow the shape of the dose curve; as a rule, active = well fitted curve in the direction sought with a large enough effect; inconclusive = small, poorly fitted or top-dose-only effect, or another doubt; inactive = no such curve, though single readings can be large; an effect the other way counts as inactive or inconclusive.

SMILES	HT1080-NT tox	HT1080 IDH1KD tx	HepG2 viability	DT40 TDP1 no CPT	DT40 TDP1 CPT	TGFb SMAD3 inh
CCOC(=O)[C@]12CCCC=C1N(Cc1cccc3ccccc13)C(=O)[C@H](CC(=O)N1CCOCC1)C2	n	n	x	n	u	x
CCN(CC(=O)Nc1cccc(OC)c1)c1ncnc2sc(C)c(C)c12	n	n	n	21µM	21µM	u
CC1CCc2c(sc3ncnc(NS(=O)(=O)c4cccs4)c23)C1 (stereo not drawn)	n	n	n	n	n	n
CCOC(=O)C(CN1CCCC1)c1ccccc1 (stereo not drawn)	n	n	n	n	n	n
COC(=O)c1ccccc1O	x	x	x	n	n	x
CC(C)NC(=O)NC(=O)CSc1nnc(-c2c[nH]c3ccccc23)o1	n	n	n	n	u	n
CN1CC=C2C(C#N)=C(N)C(C#N)(C#N)C(c3ccsc3)C2C1 (stereo not drawn)	n	n	n	u	u	n
Cc1ccc2cc(C#N)c(NCCNC(=O)C3CC3)nc2c1C	n	n	n	7.3µM	15µM	n
Cc1ccc(C(=O)C[n+]2cccc3ccccc32)cc1	n	n	n	18µM	u	n
Nc1nc(-c2ccccn2)nc(N)c1Cc1ccccc1F	n	n	n	4.61µM	5.8µM	u
COc1ccc(C(=O)/C=C/c2cc(OC)c(O)c(OC)c2)c(F)c1	u	u	n	16µM	u	n
CCC(C)(C)c1ccc(OCCN2C(=O)NC(C)(C)C2=O)cc1	n	n	n	u	u	n
COc1ccc(-c2cc3nc4c(c(N5CCC6(CC5)OCCO6)n3n2)CCC4)cc1	n	n	n	26µM	13µM	n
Cc1ccc(-c2nnc(OCc3cccnc3)c3ccccc23)cc1	n	n	n	u	n	n
Cc1ccc(-n2nc3c(=O)n(CC(=O)NCCc4ccccc4C)nc(C)c3c2C)cc1	n	n	n	u	u	n
CC(=O)N1CCc2c(sc(NC(=O)C3CCN(S(=O)(=O)c4cccs4)CC3)c2C(N)=O)C1	n	n	n	n	n	n
Cc1ccc(NC(=O)c2cccc3cccnc23)cc1	n	n	n	18µM	u	n
O=c1[nH]c(C2CCN(S(=O)(=O)c3ccc(C(F)(F)F)cc3)CC2)nc2c1nnn2Cc1cccc(F)c1	u	u	n	u	u	u
N#CCc1ccc(NS(=O)(=O)c2ccc(N3CCCC3=O)cc2)cc1	n	n	n	u	13µM	n
Cc1ccc(-n2c(SCC(N)=O)nc3c(oc4ccccc43)c2=O)cc1	n	n	n	18.4µM	u	n
COc1ccc(NC(=O)c2cccc(S(=O)(=O)NCc3ccccc3)c2)cc1S(N)(=O)=O	n	n	n	n	n	n
O=C(OCc1ccccc1)N1CCC2CC1c1cc(-c3ccc(F)cc3)ccc12 (stereo not drawn)	n	n	n	u	u	n
CCOC(=O)C1=CN(Cc2cccc(F)c2)S(=O)(=O)N(CC)C1c1ccc(C(F)(F)F)cc1 (stereo not drawn)	n	n	n	23µM	21µM	n
CC(C)(C)OC(=O)C[C@@H]1C/C=C\C[C@@H](CC(=O)N(CCO)Cc2ccccc2)C(=O)NC[C@H](c2ccccc2)OC1=O	u	n	n	u	12µM	n
Cc1c(C(=O)Nc2cccc(F)c2)cnn1-c1ccccc1	n	n	n	14.6µM	18.4µM	n
SMILES	HT1080-NT tox	HT1080 IDH1KD tx	HepG2 viability	DT40 TDP1 no CPT	DT40 TDP1 CPT	TGFb SMAD3 inh
COc1ccc(N2C(=O)CC(N3CCN(S(=O)(=O)c4c(C)cc(C)cc4C)CC3)C2=O)cc1 (stereo not drawn)	n	n	n	n	n	n
CCCC[n+]1c(/C=C/c2ccc(N(C)C)cc2)sc2ccccc21	x	x	n	0.1µM	0.025µM	u
Cc1ccc(C(=O)N2CC3(C(C)C)CN(C(=O)c4ccc(C)cc4)CC(C(C)C)(C2)C3=O)cc1	n	n	n	15µM	u	n
CCCn1c(=O)c2sccc2n2c(CCCC(=O)N3CCN(c4cccc(Cl)c4)CC3)nnc12	x	x	n	12µM	u	u
CC#CC(=O)N1CCC(CCC(=O)N(C)Cc2ccccc2)CC1	n	n	n	n	n	n
Cc1cc(S(=O)(=O)NC2CCN(Cc3ccccc3)CC2)c(C)cc1Cl	u	21µM	n	u	u	u
CCN(CC)S(=O)(=O)c1ccc(S(=O)(=O)N2CCC(C(=O)NC3CCN(Cc4ccccc4)CC3)CC2)cc1	n	n	n	n	n	n
CSc1ccc(CCNC(=O)c2ccc3c(c2)nc2n3CCC(C)C2)cc1 (stereo not drawn)	x	x	n	13µM	21µM	n
Cc1ccc(-n2ncc3c2CC(C)(C)CC3NC(=O)CCc2ccncc2)cc1 (stereo not drawn)	n	n	n	u	u	n
O=C(CNS(=O)(=O)c1ccc([N+](=O)[O-])cc1)N/N=C/c1ccc(O)cc1O	u	u	n	u	u	n
CCN(Cc1ccncc1)C(=O)C(CO)c1ccccc1 (stereo not drawn)	n	n	n	n	n	n
Cc1ccccc1-c1cccc(CN2CCc3nnc(C(NS(C)(=O)=O)C(C)C)n3CC2)c1 (stereo not drawn)	x	x	x	u	n[9.04 µM]	x
CN(c1ccc(C(=O)N2CCN(Cc3ccc4c(c3)OCO4)CC2)cc1)S(C)(=O)=O	n	n	n	n	n	n
c1cncc(Nc2c3ccccc3nc3ccccc23)c1	u	u	n	15µM	u	n
Cc1cccc(Nc2cc(C)c3c(O)cccc3n2)c1C	u	u	n	23µM	21µM	u
Cc1cc(C(=O)COc2ccc(F)cc2Br)c(C)n1C1CC1	n	n	n	10µM	15µM	n
O=[N+]([O-])c1ccccc1S(=O)(=O)N1CCN(Cc2ccc3c(c2)OCO3)CC1	n	n	n	u	n	u
Nn1cnnc1N/N=C/c1ccc(Cl)c([N+](=O)[O-])c1	u	21µM	11µM	n	n	u
Cc1ccccc1NC(=O)CN1C(=O)NC2(CCCCCCC2)C1=O	n	n	n	n	n	n
